Common to all, as to experiment: NCI-60 one-dose screen, 48 h (100 = growth as untreated, 0 = no growth, -100 = all killed)
Holding throughout (conditions): 10 µM unless noted

Experiment [1] has as its system DU-145 prostate.
The test system of experiment [2] is K-562 leukemia.
The test system of experiment [3] is MALME-3M melanoma.
Experiment [4] relates to MDA-MB-231 breast.
The subject of experiment [5] is RXF 393 renal.
The subject of experiment [6] is SF-268 CNS.
Experiment [7] relates to SF-295 CNS.
The subject of experiment [8] is SF-539 CNS.
In experiment [9] the test system is UACC-257 melanoma.
Experiment [10] deals with M14 melanoma.
Experiment [11] relates to HCT-15 colon.
Experiment [12] concerns HT29 colon.
The test system of experiment [13] is SNB-75 CNS.
The subject of experiment [14] is SNB-19 CNS.
Experiment [15] concerns U251 CNS.
The subject of experiment [16] is PC-3 prostate.
Experiment [17] deals with SK-MEL-5 melanoma.
Experiment [18] concerns UACC-62 melanoma.
Experiment [19] concerns LOX IMVI melanoma.
Experiment [20] has as its system SK-MEL-28 melanoma.

About 83,000 compounds went through this panel and 20% of them were active in at least one assay; those are over-represented in the sample as a whole.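 Single-concentration screen, 48 h exposure, 96-well plates. Endpoint: percent growth. Below 10 = active.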 A number with no mark means an inactive call. Active and inactive are the calls of the source.

As for `O=C(Nc1ncc(Cc2ccccc2)s1)c1ccc2c(c1)OCCCO2`, the growth in [1] was 27.5%; in experiment [2] it was 9.28% (active); in [3], 51%; in experiment [4] it was 44%; in experiment [5] it was -10% (active); in [6], 60.4%. For the same molecule, the growth in experiment [7] was 15.2%; in experiment [8], -9.3% (active); in experiment [9], 41.4%; in experiment [10], 3.29% (active); in experiment [11] it was 21.5%; in experiment [12], 9.72% (active). Moreover, the growth in experiment [13] was 34.3%; in experiment [14] it was 37.4%; in experiment [15], 35.4%; in experiment [16], 27.7%; in experiment [17], 8.06% (active); in experiment [18], 29%. The growth in experiment [19] was 29.9%; in experiment [20], 36.8%.
`CCCCNc1nnc2n(Cc3ccccc3)c(=O)c3c4c(sc3n12)CCCC4`: the growth in experiment [1] is 38.3%; in experiment [2], 41.2%; in experiment [3], 40.3%; in [4], 54.9%; in experiment [5], 63.2%; in [6], 63.6%. Further, the growth is 48.4% in [7]; 47.1% in experiment [8]; 54.1% in experiment [9]; 56.3% in experiment [10]; 30.5% in experiment [11]; 24.8% in [12]. In addition, the growth was 66.4% in experiment [13]; 56.5% in experiment [14]; 48.5% in experiment [15]; 42.7% in [16]; 27.7% in experiment [17]; 32.5% in [18]. The growth was 30.2% in [19] and 60.7% in experiment [20].
For the molecule `CC(=O)OC(c1ccccc1)C1CCOC1=O` (stereo not given), the growth in experiment [1] is 115%; in experiment [2] it was 108%; in experiment [3] it was 107%; in [4] it was 103%; in experiment [5], 101%; in experiment [6], 110%. Besides, the growth in [7] was 94.6%; in [8] it was 101%; in [9] it was 102%; in experiment [10] it was 99.9%; in experiment [11] it was 97.1%; in experiment [12], 99.5%. For the same molecule, the growth in experiment [13] is 79.2%; in [14], 109%; in [15] it was 99.1%; in [16] it was 100%; in [17], 102%; in [18] it was 87.2%. In addition, the figures for the growth in experiment [19] and in [20] were 96.7% and 113%, respectively.
In the case of `COc1ccc(Cn2cc3c(c2-c2ccccc2)CCc2cnoc2-3)cc1`, the growth was -4.72% (active) in experiment [1]; 13.7% in experiment [2]; 70.2% in [3]; 10.4% in [4]; 24.8% in [5]; 16% in experiment [6]. Moreover, the growth in [7] is 23.2%; in experiment [8], -12.8% (active); in [9], 78.8%; in experiment [10] it was 16.8%; in experiment [11], 16.7%; in [12] it was 11.7%. Further, the growth in experiment [13] was 44.2%; in experiment [14], 39.8%; in [15], 29.4%; in experiment [16] it was 27.4%; in experiment [17] it was -10% (active); in experiment [18] it was 24%. Besides, the growth is 29.6% in [19] and 56.4% in experiment [20].
`COc1ccc2cc(-c3ccnc4c(N=Nc5ccc(Cl)cc5)c(N)nn34)ccc2c1`: the growth in experiment [1] was 105%; in [2], 86.5%; in experiment [3], 97.8%; in experiment [4] it was 101%; in experiment [5] it was 115%; in experiment [6], 101%. The growth was 102% in experiment [7]; 103% in experiment [8]; 84.2% in experiment [9]; 92.8% in [10]; 112% in experiment [11]; 103% in experiment [12]. Also, the growth in experiment [13] was 79.4%; in experiment [14], 92.4%; in [15], 93.4%; in [16], 89%; in [17], 97.5%; in [18], 91.8%. The growth in [19] is 102%; in [20] it was 99.2%.
On to `Cc1ccc(CNc2ccc3nc(CCC(C)C)[nH]c3c2)cc1`, for which the growth in experiment [1] was 101%; in experiment [2], 79.2%; in experiment [3], 90.9%; in experiment [4], 86%; in experiment [5], 96%; in experiment [6], 91.2%. Also, the growth in experiment [7] was 95.1%; in experiment [8] it was 94.4%; in experiment [9] it was 89.7%; in experiment [10], 96.2%; in experiment [11] it was 79.5%; in experiment [12], 92.4%. The growth is 86.4% in experiment [13]; 89% in experiment [14]; 91.8% in [15]; 77.9% in experiment [16]; 97.8% in experiment [17]; 90.7% in [18]. Besides, the growth in experiment [19] is 94.5%; in experiment [20] it was 98%.
As to `CC1(C)C(N)=Nc2cc(OCCCN3Cc4ccccc4C3)c(OCC3CC3)cc21`, the growth in experiment [1] is 93.8%; in experiment [2], 38.8%; in experiment [3] it was -14% (active); in [4], 49.1%; in [5], 69.3%; in experiment [6], 80.2%. In addition, the growth was 78.3% in [7]; 70.3% in experiment [8]; 1.23% (active) in experiment [9]; -45.1% (active) in experiment [10]; 40% in experiment [11]; 31.6% in experiment [12]. Besides, the growth in [13] is 77.3%; in experiment [14] it was 85.2%; in experiment [15], 56.4%; in experiment [16], 49.6%; in experiment [17] it was 53.1%; in experiment [18], 78%. Moreover, the growth is 33.7% in [19] and 56.2% in experiment [20].
Regarding `O=C1c2ccccc2C(=O)C1c1ccc(Br)cc1`, the growth in experiment [1] was 118%; in [2], 104%; in experiment [3], 88.8%; in experiment [4], 89.4%; in [5], 121%; in experiment [6], 113%. For the same molecule, the growth in experiment [7] is 90.5%; in experiment [8], 104%; in experiment [9] it was 110%; in [10], 109%; in experiment [11] it was 92.7%; in experiment [12] it was 101%. Also, the growth in [13] was 65%; in [14], 104%; in experiment [15], 95.8%; in experiment [16], 97.9%; in experiment [17] it was 107%; in experiment [18], 98.3%. The growth was 88.9% in experiment [19] and 98% in [20].

Values taken from PubChem BioAssay (NCI).
